From publication PMC5540273 (PLoS ONE, 2017)

How the values were obtained:
Conditions in all cases: concentration: 1 μM, replicates: in singlicate; n = 1
SRPK1 = test system: SRPK1
SRPK2 = test system: SRPK2
SRPK3 = test system: SRPK3
STK16 = test system: STK16
STK33 = test system: STK33
STK35 = test system: STK35
STK36 = test system: STK36
STK39 = test system: STK39
SYK = test system: SYK
SgK110 = test system: SgK110
TAK1 = test system: T1, TAK1
T1 construct: gene MAP3K7

TAOK1 = test system: TAOK1
TAOK2 = test system: TAOK2
TAOK3 = test system: TAOK3
TBK1 = test system: TBK1
TEC = test system: TEC
TESK1 = test system: TESK1
TGFBR1 = test system: TGFBR1
TGFBR2 = test system: TGFBR2
TIE1 = test system: TIE1
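Further: KINOMEscan kinase panel screen.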

Row | SMILES | %Inh (SRPK1) | %Inh (SRPK2) | %Inh (SRPK3) | %Inh (STK16) | %Inh (STK33) | %Inh (STK35) | %Inh (STK36) | %Inh (STK39) | %Inh (SYK) | %Inh (SgK110) | %Inh (TAK1) | %Inh (TAOK1) | %Inh (TAOK2) | %Inh (TAOK3) | %Inh (TBK1) | %Inh (TEC) | %Inh (TESK1) | %Inh (TGFBR1) | %Inh (TGFBR2) | %Inh (TIE1)
1 | CCn1c(-c2nonc2N)nc2ccccc21 [SB-693162/GW549034] | 0% | 0% | 24% | 23% | 15% | 0% | 0% | 37% | 0% | 0% | 33% | 0% | 0% | 3% | 34% | 0% | 14% | 53% | 0% | 56%
2 | O=C1NC(=O)C(c2ccccc2)=C1Nc1cccc(O)c1 [SB-390534] | 20% | 7% | 0% | 0% | 4% | 2% | 0% | 4% | 6% | 0% | 0% | 30% | 22% | 18% | 14% | 0% | 13% | 6% | 0% | 22%
3 | COC(=O)c1c(-c2ccccc2)c2cc(Br)ccc2c(=O)n1Cc1ccc(S(C)(=O)=O)cc1 | 0% | 0% | 1% | 38% | 2% | 0% | 10% | 2% | 0% | 6% | 39% | 0% | 0% | 0% | 19% | 25% | 22% | 4% | 0% | 21%
4 | COc1ccc(-c2cc3c(C)nc(N)nc3n([C@H]3CC[C@H](O)CC3)c2=O)cn1 | 21% | 0% | 0% | 0% | 0% | 0% | 0% | 0% | 0% | 0% | 21% | 0% | 0% | 0% | 90% | 0% | 7% | 0% | 6% | 0%
5 | COc1ccc(Nc2nccc(N3CCC(NS(=O)(=O)c4ccc(NC(C)=O)cc4)C3)n2)cc1 (centres unmarked) [GSK1379729] | 35% | 0% | 63% | 19% | 10% | 14% | 3% | 2% | 35% | 4% | 0% | 2% | 0% | 2% | 11% | 3% | 16% | 7% | 7% | 20%
6 | COc1cc2nccc(Nc3ccc(OCc4ccc(NC(C)=O)cc4)cc3)c2cc1OC.Cl [GW440135] | 42% | 12% | 23% | 2% | 15% | 3% | 29% | 3% | 6% | 21% | 0% | 0% | 0% | 1% | 0% | 0% | 13% | 21% | 5% | 1%
7 | Nc1ncnc2c1ncn2-c1cccc2ccccc12 [SKF-97184] | 0% | 32% | 12% | 9% | 0% | 0% | 6% | 25% | 0% | 31% | 3% | 0% | 9% | 0% | 30% | 0% | 0% | 40% | 11% | 0%
8 | CCCC(=O)Nc1n[nH]c2ncc(-c3cccc4ccccc34)cc12 [SB-642057] | 16% | 0% | 0% | 24% | 0% | 4% | 0% | 6% | 0% | 0% | 0% | 0% | 1% | 1% | 27% | 15% | 40% | 14% | 49% | 0%
9 | Cc1ccccc1COc1cc(-n2cnc3cc(Cl)ccc32)sc1C(N)=O [GW813349] | 10% | 34% | 10% | 0% | 30% | 0% | 30% | 0% | 9% | 0% | 0% | 0% | 3% | 0% | 22% | 0% | 7% | 28% | 0% | 11%
10 | COc1ccc(-c2coc3ccc(-c4nnc(SCc5cccc(C#N)c5)o4)cc23)cc1 | 0% | 0% | 0% | 20% | 0% | 26% | 8% | 0% | 14% | 10% | 23% | 0% | 10% | 0% | 10% | 0% | 0% | 11% | 0% | 17%
